Common to all, as to assay: DAPPL (digital affinity profiling via proximity ligation, sequencing); 10 mM Tris-HCl pH 7.5, 50 mM NaCl, 1 mM DTT, 4% glycerol, room temperature, 30 min; GST-TFs on glutathione beads, 16-mer random dsDNA library, 0.1% formaldehyde crosslink after washing; high values mean tight binding
For one assay, the target named is T1, FEV (Homo sapiens, UniProt Q99581 1-238).
T1 sequence: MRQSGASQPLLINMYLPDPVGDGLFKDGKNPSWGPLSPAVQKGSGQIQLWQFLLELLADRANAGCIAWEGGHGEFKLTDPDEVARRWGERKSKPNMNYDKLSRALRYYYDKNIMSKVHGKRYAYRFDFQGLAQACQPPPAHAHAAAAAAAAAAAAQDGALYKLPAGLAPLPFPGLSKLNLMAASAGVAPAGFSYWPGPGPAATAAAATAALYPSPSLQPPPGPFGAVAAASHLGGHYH
The note with it: protein: recombinant; tags: N-terminal GST; dsDNA, one strand shown. In a few lines: (§1)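 Yeast served to express human transcription factors as GST fusions, which were then captured on glutathione beads and labelled with DNA barcodes. Pooled with a tag-only sample, they were incubated with 200 nmole of a 16-mer random double-stranded DNA library for 30 min at room temperature in Tris/NaCl/DTT/glycerol buffer, washed, crosslinked with 0.1% formaldehyde, ligated by proximity, amplified by PCR and sequenced. Dividing each hexamer's read frequency for a factor by its frequency for the tag-only sample gives the binding signal.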

Another assay has as its target ETV5 (Homo sapiens, UniProt P41161 1-510). To be noted: protein: recombinant; tags: N-terminal GST; dsDNA, one strand shown. In a few lines:
as §1

The target in a further assay is HSF1 (Homo sapiens, UniProt Q00613 1-529). The note with it: protein: recombinant; tags: N-terminal GST; chain copies: 3; dsDNA, one strand shown. In a few lines: as §1
The next assay has as its target T2, SPIC (Homo sapiens, UniProt Q8N5J4 1-248).
T2 sequence: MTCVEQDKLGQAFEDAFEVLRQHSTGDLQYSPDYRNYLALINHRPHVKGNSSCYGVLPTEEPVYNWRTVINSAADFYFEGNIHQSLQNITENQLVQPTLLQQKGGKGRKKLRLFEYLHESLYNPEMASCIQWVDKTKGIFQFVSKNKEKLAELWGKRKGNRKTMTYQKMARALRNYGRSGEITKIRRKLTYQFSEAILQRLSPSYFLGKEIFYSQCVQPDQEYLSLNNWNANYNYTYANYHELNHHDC
To be noted: protein: recombinant; tags: N-terminal GST; dsDNA, one strand shown. In short, it runs like this:
as §1

Another assay concerns the target ELF4 (Homo sapiens, UniProt Q99607 1-663). The note with it: protein: recombinant; tags: N-terminal GST; dsDNA, one strand shown. In short, it runs like this:
as §1

A further assay has as its target T3, ELK4 (Homo sapiens, UniProt P28324-2 1-405).
T3 sequence: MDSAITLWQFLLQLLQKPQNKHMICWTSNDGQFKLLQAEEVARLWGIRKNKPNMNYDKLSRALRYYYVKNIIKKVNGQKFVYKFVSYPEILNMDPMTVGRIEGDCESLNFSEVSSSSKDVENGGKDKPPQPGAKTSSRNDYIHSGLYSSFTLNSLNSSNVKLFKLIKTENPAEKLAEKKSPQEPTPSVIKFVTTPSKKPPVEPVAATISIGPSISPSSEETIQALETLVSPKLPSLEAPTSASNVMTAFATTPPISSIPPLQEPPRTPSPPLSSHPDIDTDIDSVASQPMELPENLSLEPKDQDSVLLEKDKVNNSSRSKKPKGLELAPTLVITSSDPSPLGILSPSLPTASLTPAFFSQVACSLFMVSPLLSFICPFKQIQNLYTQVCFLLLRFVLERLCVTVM
To be noted: protein: recombinant; tags: N-terminal GST; dsDNA, one strand shown. In short, it runs like this:
as §1

Another assay deals with T4, ETV2 (Homo sapiens, UniProt O00321 1-342).
T4 sequence: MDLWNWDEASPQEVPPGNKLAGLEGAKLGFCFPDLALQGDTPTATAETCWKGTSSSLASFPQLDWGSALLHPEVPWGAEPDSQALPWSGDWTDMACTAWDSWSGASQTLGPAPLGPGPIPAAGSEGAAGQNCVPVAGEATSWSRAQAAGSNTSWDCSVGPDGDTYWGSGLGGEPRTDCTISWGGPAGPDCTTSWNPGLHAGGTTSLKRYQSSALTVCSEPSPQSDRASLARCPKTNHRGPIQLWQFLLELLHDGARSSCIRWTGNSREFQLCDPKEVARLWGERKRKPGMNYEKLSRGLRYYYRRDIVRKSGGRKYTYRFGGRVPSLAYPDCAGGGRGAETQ
The note with it: protein: recombinant; tags: N-terminal GST; dsDNA, one strand shown. In a few lines: as §1

The target of the next assay is T5, ELF3 (Homo sapiens, UniProt P78545 1-371).
T5 sequence: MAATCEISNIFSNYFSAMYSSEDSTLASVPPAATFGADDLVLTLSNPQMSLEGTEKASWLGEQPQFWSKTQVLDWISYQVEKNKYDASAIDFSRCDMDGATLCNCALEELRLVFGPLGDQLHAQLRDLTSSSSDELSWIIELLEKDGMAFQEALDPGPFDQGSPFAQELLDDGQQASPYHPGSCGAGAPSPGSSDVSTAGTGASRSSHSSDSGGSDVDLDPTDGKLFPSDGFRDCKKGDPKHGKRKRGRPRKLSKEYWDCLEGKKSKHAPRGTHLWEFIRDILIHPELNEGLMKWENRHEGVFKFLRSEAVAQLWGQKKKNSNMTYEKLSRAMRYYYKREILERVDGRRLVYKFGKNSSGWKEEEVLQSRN
The note with it: protein: recombinant; tags: N-terminal GST; dsDNA, one strand shown. In short, it runs like this: as §1

The target of another assay is CRX (Homo sapiens, UniProt O43186 1-299). To be noted: protein: recombinant; tags: N-terminal GST; dsDNA, one strand shown. In a few lines: as §1
In a further assay the target is ETV1 (Homo sapiens, UniProt P50549 1-477). To be noted: protein: recombinant; tags: N-terminal GST; dsDNA, one strand shown. In a few lines:
as §1

In a further assay the target is T6, ERF (Homo sapiens, UniProt P50548 1-548).
T6 sequence: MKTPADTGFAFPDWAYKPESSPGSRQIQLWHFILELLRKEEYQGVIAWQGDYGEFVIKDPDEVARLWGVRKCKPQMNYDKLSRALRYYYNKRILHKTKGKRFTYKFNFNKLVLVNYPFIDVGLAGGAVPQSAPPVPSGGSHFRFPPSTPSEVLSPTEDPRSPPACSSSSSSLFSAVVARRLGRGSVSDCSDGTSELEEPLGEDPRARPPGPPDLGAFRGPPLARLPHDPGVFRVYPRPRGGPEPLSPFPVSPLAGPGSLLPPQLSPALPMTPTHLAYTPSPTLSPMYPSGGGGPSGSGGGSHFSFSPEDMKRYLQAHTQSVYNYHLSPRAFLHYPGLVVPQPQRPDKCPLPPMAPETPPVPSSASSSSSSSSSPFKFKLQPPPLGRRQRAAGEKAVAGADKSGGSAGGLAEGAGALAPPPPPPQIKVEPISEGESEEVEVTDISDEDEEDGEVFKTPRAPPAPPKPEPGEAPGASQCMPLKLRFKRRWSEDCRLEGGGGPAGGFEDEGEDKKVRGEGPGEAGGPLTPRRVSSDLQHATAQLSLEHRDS
The note with it: protein: recombinant; tags: N-terminal GST; dsDNA, one strand shown. In short, it runs like this: as §1

A further assay concerns the target T7, ETV3L (Homo sapiens, UniProt Q6ZN32 1-361).
T7 sequence: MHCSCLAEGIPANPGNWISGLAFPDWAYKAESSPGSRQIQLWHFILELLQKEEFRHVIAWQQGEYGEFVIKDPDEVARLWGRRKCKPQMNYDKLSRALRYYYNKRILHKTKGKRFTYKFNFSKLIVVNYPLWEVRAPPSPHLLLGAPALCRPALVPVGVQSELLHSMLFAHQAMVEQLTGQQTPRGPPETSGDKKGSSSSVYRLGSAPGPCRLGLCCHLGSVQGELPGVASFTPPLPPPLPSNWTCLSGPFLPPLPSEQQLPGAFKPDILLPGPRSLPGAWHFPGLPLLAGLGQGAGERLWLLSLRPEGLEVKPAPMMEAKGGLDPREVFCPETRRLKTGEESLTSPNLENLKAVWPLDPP
To be noted: protein: recombinant; tags: N-terminal GST; dsDNA, one strand shown. In short, it runs like this: as §1

A further assay has as its target T8, ETS2 (Homo sapiens, UniProt P15036 1-469).
T8 sequence: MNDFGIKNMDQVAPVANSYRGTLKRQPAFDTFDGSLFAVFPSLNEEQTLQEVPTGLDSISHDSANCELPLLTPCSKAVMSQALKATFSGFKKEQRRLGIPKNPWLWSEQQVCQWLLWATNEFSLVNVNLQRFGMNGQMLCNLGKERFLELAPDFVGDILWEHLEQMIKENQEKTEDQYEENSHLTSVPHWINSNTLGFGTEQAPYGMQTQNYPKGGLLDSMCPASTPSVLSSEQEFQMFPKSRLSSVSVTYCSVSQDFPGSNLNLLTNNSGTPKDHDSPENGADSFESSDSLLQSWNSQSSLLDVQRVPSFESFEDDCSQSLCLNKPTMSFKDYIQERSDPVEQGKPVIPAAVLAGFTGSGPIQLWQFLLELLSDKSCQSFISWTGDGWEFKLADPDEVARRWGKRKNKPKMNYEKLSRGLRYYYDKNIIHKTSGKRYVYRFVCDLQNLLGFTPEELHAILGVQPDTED
The note with it: protein: recombinant; tags: N-terminal GST; dsDNA, one strand shown. In a few lines: as §1

Another assay has as its target T9, SPDEF (Homo sapiens, UniProt O95238 1-335).
T9 sequence: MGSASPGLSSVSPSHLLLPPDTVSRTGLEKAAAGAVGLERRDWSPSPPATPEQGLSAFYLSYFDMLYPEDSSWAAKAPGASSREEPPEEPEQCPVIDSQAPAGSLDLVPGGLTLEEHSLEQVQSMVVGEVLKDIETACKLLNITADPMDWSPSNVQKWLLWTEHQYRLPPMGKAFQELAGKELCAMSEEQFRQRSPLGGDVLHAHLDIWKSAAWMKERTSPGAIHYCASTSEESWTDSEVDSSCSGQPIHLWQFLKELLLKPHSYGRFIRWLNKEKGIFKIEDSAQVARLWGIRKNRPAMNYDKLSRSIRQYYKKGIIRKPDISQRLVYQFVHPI
To be noted: protein: recombinant; tags: N-terminal GST; dsDNA, one strand shown. In a few lines:
as §1

Another assay addresses T10, ETV7 (Homo sapiens, UniProt Q9Y603 1-341).
T10 sequence: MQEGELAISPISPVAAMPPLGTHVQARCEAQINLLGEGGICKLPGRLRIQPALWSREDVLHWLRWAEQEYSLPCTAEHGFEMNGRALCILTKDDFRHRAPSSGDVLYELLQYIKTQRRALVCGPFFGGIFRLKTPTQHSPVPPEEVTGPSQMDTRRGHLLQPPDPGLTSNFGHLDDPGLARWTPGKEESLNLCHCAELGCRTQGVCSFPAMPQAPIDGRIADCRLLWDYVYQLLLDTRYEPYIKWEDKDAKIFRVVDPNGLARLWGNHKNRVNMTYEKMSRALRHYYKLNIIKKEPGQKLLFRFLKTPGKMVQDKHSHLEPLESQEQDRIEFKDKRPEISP
The note with it: protein: recombinant; tags: N-terminal GST; dsDNA, one strand shown. In a few lines: as §1

The next assay has as its target T11, ELF5 (Homo sapiens, UniProt Q9UKW6-2 1-255).
T11 sequence: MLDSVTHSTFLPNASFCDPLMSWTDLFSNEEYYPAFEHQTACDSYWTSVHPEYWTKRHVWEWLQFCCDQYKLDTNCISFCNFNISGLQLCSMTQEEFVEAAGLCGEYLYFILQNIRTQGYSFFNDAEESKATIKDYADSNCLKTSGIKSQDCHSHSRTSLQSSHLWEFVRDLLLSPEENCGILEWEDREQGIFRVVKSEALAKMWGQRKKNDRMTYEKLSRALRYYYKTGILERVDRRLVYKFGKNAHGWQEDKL
To be noted: protein: recombinant; tags: N-terminal GST; dsDNA, one strand shown. In short, it runs like this: as §1

The target in a further assay is T12, ETV3 (Homo sapiens, UniProt P41162-2 1-143).
T12 sequence: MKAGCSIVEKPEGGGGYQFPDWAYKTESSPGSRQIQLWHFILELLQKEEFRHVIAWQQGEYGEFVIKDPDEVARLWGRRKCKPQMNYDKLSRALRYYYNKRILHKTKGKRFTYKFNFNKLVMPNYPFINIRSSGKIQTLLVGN
The note with it: protein: recombinant; tags: N-terminal GST; dsDNA, one strand shown. In short, it runs like this:
as §1

The next assay has as its target ETV6 (Homo sapiens, UniProt P41212 1-452). The note with it: protein: recombinant; tags: N-terminal GST; dsDNA, one strand shown. In a few lines:
as §1

Chain of ETV6 (P41212 whole entry): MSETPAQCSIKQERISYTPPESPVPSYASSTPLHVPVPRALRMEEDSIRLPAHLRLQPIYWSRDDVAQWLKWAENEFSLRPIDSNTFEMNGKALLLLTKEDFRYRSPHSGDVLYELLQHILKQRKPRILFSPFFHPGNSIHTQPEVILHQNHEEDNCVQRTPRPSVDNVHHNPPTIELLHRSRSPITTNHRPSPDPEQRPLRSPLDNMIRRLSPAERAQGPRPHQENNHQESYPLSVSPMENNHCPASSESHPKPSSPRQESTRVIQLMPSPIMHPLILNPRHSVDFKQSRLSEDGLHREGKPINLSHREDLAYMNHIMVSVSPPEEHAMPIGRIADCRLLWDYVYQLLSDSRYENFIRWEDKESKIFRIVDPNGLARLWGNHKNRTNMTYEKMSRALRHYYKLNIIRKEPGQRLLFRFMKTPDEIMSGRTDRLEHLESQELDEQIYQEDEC
Chain of ETV1 (P50549 whole entry): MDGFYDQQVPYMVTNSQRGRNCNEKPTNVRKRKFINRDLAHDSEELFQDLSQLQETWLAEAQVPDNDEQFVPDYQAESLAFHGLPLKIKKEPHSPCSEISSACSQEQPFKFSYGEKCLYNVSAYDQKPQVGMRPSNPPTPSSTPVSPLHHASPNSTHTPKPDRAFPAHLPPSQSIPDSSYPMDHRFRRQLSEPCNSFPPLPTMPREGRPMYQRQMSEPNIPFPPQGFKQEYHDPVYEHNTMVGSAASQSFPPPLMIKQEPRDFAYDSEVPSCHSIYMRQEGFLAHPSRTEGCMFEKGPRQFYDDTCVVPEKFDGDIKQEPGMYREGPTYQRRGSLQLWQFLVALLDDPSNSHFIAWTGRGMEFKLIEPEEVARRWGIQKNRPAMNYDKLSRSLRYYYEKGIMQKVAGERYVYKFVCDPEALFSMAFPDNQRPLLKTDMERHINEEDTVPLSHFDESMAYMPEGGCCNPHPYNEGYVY
Chain of CRX (O43186 whole entry): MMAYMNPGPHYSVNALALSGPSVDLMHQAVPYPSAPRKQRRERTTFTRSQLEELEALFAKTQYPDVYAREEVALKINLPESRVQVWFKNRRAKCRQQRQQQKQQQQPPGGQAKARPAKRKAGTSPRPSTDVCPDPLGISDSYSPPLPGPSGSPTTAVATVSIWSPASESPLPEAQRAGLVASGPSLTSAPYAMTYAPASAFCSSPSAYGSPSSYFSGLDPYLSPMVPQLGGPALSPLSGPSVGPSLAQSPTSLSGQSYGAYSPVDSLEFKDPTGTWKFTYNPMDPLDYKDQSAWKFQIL
Chain of ELF4 (Q99607 whole entry): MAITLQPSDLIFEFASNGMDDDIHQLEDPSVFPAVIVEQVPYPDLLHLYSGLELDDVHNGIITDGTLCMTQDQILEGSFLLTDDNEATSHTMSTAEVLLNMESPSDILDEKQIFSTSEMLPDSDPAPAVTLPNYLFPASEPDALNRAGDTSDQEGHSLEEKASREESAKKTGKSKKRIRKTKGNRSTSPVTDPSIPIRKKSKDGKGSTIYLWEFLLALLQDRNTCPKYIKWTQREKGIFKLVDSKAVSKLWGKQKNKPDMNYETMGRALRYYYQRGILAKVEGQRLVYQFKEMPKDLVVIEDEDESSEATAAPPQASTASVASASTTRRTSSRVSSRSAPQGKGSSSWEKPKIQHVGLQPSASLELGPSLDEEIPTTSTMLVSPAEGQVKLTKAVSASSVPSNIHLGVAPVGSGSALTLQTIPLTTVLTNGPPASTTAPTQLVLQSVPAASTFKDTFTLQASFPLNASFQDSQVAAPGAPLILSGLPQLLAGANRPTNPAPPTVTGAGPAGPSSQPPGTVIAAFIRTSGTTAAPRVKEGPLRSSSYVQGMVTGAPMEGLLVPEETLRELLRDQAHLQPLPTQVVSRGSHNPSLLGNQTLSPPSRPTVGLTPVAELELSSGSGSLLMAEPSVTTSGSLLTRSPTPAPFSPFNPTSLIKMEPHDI
Chain of ETV5 (P41161 whole entry): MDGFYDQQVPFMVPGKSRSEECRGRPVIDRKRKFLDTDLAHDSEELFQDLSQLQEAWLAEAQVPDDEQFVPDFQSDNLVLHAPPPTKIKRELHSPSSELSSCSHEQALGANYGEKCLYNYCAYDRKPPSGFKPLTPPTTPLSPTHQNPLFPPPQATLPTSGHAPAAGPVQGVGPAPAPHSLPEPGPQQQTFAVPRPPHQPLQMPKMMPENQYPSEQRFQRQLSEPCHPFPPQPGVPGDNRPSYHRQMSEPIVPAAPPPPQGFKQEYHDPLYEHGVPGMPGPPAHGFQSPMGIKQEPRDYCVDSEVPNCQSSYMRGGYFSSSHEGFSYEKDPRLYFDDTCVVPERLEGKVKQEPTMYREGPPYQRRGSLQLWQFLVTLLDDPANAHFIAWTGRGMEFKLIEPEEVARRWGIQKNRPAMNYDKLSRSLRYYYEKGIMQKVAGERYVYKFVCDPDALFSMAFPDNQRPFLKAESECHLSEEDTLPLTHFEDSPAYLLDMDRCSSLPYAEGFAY
Chain of HSF1 (Q00613 whole entry): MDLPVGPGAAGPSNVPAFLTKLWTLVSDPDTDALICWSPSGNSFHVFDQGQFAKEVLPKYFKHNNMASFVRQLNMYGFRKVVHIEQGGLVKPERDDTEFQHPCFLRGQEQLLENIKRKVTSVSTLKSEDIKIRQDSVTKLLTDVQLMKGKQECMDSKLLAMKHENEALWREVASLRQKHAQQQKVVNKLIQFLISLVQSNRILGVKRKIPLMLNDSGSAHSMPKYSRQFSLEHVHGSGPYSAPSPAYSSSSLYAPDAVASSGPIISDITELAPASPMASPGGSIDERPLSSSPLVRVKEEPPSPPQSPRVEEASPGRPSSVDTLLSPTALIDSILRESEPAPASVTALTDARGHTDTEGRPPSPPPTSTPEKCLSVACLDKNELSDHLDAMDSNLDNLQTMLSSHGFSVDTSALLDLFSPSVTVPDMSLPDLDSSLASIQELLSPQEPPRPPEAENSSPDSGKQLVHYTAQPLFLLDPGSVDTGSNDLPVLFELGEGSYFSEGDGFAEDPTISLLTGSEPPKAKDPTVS

Regarding CCTTGG, the binding signal in the assay with FEV was 1.17 fold enrichment (6-mer frequency, TF over GST control); in the assay with ETV5, 1.21 fold enrichment (6-mer frequency, TF over GST control); with HSF1, 1.1 fold enrichment (6-mer frequency, TF over GST control); in the assay with SPIC, 1.23 fold enrichment (6-mer frequency, TF over GST control); with ELF4, 1.27 fold enrichment (6-mer frequency, TF over GST control); in the assay with ELK4, 1.37 fold enrichment (6-mer frequency, TF over GST control). Moreover, the binding signal is 1.28 fold enrichment (6-mer frequency, TF over GST control) with ETV2; 1.22 fold enrichment (6-mer frequency, TF over GST control) in the assay with ELF3; 1.09 fold enrichment (6-mer frequency, TF over GST control) with CRX; 1.35 fold enrichment (6-mer frequency, TF over GST control) in the assay with ETV1; 1.23 fold enrichment (6-mer frequency, TF over GST control) in the assay with ERF; 1.3 fold enrichment (6-mer frequency, TF over GST control) with ETV3L. In addition, the binding signal is 1.25 fold enrichment (6-mer frequency, TF over GST control) with ETS2; 1.25 fold enrichment (6-mer frequency, TF over GST control) in the assay with SPDEF; 1.22 fold enrichment (6-mer frequency, TF over GST control) in the assay with ETV7; 1.26 fold enrichment (6-mer frequency, TF over GST control) with ELF5; 1.12 fold enrichment (6-mer frequency, TF over GST control) with ETV3; 1.24 fold enrichment (6-mer frequency, TF over GST control) with ETV6.

(Values after publication PMC7862700, “An all-to-all approach to the identification of sequence-specific readers for epigenetic DNA modifications on cytosine”.)
